We go through seven compounds from PubChem BioAssay (Tox21).

Values without a mark were called inactive. Inconclusive results are not listed. Activity calls are given as the source filed them. Unless noted, the call rests on the fitted dose curve; in most records, active means well fitted curve in the direction sought with a large enough effect in the repeat runs; inconclusive means weak or mixed curves; inactive means no such curve, though single readings can be large; an effect the other way counts as inactive or inconclusive.

Assay [1] in a line: qHTS assay for small molecule agonists of the p53 signaling pathway (AID 651631; calls by dose curve; further: nearly all actives have a fitted effect of over 15% in size). In a few lines: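 Testing took place in human colorectal HCT-116 cells with stable p53RE-driven beta-lactamase. After 16 h of compound exposure at 37 °C, a FRET substrate was added and fluorescence recorded 2 h later.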
A general note: Quantitative high-throughput screening tests each substance at several concentrations.

Assay [2] is described as follows: qHTS assay for small molecules that induce genotoxicity in human embryonic kidney cells expressing luciferase-tagged ATAD5 (AID 651632). Further: nearly all actives have a fitted effect of over 15% in size. In a few lines: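 DMSO vehicle served as the control. HEK293T reporter cells, 16 hr at 37C, then 30 min Amplite at room temperature; ATAD5 induction is measured as luciferase activity.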
A short description of assay [3]: qHTS assay for small molecule agonists of the p53 signaling pathway - cell viability (AID 651633; calls by dose curve; further: series mostly up to about 83 µM; nearly all actives have a fitted effect of over 30% in size). In a few lines: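 Viability counter-read: CellTiter-Glo luminescence (30 min, room temperature) in the same p53RE-bla plates. These plates had been exposed to compounds for 16 h at 37 C.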
A short description of assay [4]: qHTS assay for small molecules that induce genotoxicity in human embryonic kidney cells expressing luciferase-tagged ATAD5 - cell viability (AID 651634; calls by dose curve; further: nearly all actives have a fitted effect of over 25% in size). In a few lines:
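Here HEK293T cells with the ATAD5 luciferase reporter are incubated with test compounds for 15.5 hr, and cytotoxicity is then gauged by measuring protease activity in live cells using fluorescence.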

Assay [5] can be described thus: qHTS assay for small molecule disruptors of the mitochondrial membrane potential - cell viability (AID 720634; calls by dose curve; further: nearly all actives have a fitted effect of over 20% in size; further: potency means the concentration at half of the fitted maximal effect). In a few lines:
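Viability of HepG2 cells is scored from ATP content by luminescence; cells are exposed to compound for 1 hr at 37 C and 5% CO2, then dosed with m-MPI dye before the CellTiter-Glo reagent.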

The nature of assay [6]: qHTS assay to test for compound auto fluorescence at 590 nm (red) in HepG2 cells (AID 720674). In a few lines: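 1 hr compound incubation on HepG2 cells, 37 C, 5% CO2; plate read ex 540 nm / em 590 nm; intensities reported as Rose Bengal sodium equivalents.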
A short description of assay [7]: qHTS assay to test for compound auto fluorescence at 535 nm (green) in HepG2 cells (AID 720675).
Assay [8] is described as follows: qHTS assay to test for compound auto fluorescence at 460 nm (blue) in HEK293 cells (AID 720678). In a few lines: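 Cells were seeded and left to adhere for 4-5 hr at 37C. Compounds were then pin-transferred. After an overnight incubation at 37C under 5% CO2, intrinsic fluorescence at 405/460 nm was measured and referenced to triamterene.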
Assay [9] is described as follows: qHTS assay to test for compound auto fluorescence at 590 nm (red) in HEK293 cells (AID 720679). In a few lines:
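Each well held 2,000 HEK293 cells in medium containing 10% dialyzed FBS. Following 4-5 hr attachment at 37C, 23 nL test compound or DMSO was added; plates sat overnight, and red fluorescence (540/590nm) was recorded.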

A short description of assay [10]: qHTS assay to test for compound auto fluorescence at 535 nm (green) in HEK293 cells (AID 720680).
Assay [11] can be described thus: qHTS assay to test for compound auto fluorescence at 460 nm (blue) in HEK293 cell free culture (AID 720681). In a few lines:
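Blue fluorescence (Ex 405/Em 460 nm, triamterene-equivalent) was read immediately after pin transfer of compound or DMSO into medium (DMEM, 10% FBS) without cells.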

Assay [12] in a line: qHTS assay to test for compound auto fluorescence at 535 nm (green) in HEK293 cell free culture (AID 720682). In a few lines:
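DMEM + 10% FBS, cell-free; cpd or DMSO pinned in; Ex485/Em535 read; output as fluorescein-equivalent signal.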

Assay [13] is described as follows: qHTS assay to test for compound auto fluorescence at 590 nm (red) in HEK293 cell free culture (AID 720683). In a few lines:
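Red-channel autofluorescence of compounds in culture medium (DMEM, 10% FBS), no cells, measured at 540/590 nm. Rose Bengal sodium is the reference fluorophore for equivalence.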

Assay [14] is described as follows: qHTS assay to test for compound auto fluorescence at 460 nm (blue) in HepG2 cell free culture (AID 720685). In a few lines: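 Cell-free plates of MEM plus 10% FBS received 23 nL compound or DMSO vehicle; blue-channel (405/460 nm) intensity scored against triamterene as reference fluorophore.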
Assay [15] in a line: qHTS assay to test for compound auto fluorescence at 535 nm (green) in HepG2 cell free culture (AID 720686).
The nature of assay [16]: qHTS assay to test for compound auto fluorescence at 460 nm (blue) in HepG2 cells (AID 720687). In a few lines:
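Blue-channel autofluorescence (Ex/Em 405/460 nm, triamterene-equivalent) was measured after 1 hr compound exposure at 37 C, 5% CO2. Cells were HepG2, plated overnight at 37 C in MEM plus 10% FBS.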

A short description of assay [17]: qHTS assay to test for compound auto fluorescence at 590 nm (red) in HepG2 cell free culture (AID 720684). In a few lines: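 Cell-free; medium MEM + 10% FBS; compound or DMSO added by pintool; read Ex 540/Em 590 nm; Rose Bengal sodium as red reference fluorophore.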
The target in assay [18] is Glucocorticoid receptor (Homo sapiens) (UniProt P04150). The experiment in a line: qHTS assay to identify small molecule agonists of the glucocorticoid receptor (GR) signaling pathway (AID 720691; active means well fitted activation curve with a large enough effect in the signal ratio in the repeat runs, not every such curve was filed as active; the % refers to the signal ratio). In a few lines: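 Compounds in DMSO, alongside positive controls, were added to GR-bla HeLa reporter cells and incubated 18 h at 37 C; GRE-driven beta-lactamase was detected by fluorescence after 2 h with FRET substrate at room temperature.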
Sequence of Glucocorticoid receptor (Homo sapiens) (P04150 whole entry, looked up): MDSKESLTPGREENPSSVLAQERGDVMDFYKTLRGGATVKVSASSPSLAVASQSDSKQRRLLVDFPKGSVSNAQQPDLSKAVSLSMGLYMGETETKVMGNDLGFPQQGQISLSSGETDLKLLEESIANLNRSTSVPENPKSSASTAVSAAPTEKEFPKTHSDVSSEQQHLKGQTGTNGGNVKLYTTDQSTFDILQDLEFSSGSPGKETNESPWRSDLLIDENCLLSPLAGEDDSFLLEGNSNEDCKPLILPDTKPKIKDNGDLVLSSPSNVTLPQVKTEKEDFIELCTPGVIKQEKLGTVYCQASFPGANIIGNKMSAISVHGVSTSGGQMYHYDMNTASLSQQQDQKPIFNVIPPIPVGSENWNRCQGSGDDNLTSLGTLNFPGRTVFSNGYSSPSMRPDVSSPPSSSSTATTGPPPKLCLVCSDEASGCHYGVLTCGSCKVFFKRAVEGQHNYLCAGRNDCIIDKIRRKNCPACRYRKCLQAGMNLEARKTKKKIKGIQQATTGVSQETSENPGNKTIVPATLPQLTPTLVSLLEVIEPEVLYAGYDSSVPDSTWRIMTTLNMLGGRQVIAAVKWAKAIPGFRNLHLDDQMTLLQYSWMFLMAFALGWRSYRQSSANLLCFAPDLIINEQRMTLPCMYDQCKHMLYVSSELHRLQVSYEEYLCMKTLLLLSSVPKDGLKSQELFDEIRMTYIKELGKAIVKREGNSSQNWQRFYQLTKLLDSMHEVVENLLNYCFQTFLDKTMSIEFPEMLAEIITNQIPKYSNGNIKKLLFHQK

Assay [19] has the same target. Description: qHTS assay to identify small molecule antagonists of the glucocorticoid receptor (GR) signaling pathway (AID 720692; active means well fitted inhibition curve with a large enough effect in the signal ratio in the repeat runs, not every such curve was filed as active; the % refers to the signal ratio). In a few lines: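 In a 1536-well cell format, compounds were added 4 h after seeding GR-bla HeLa cells, together with dexamethasone at 5 nM final; reporter activity was measured by FRET-substrate fluorescence following 18 h at 37 C.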
On the % scale 0 is the no-effect control and ±100 the full control effect.

For `COC(=O)CCCCCCCCC(=O)OC`, the Potency entry in assay [1], in [2], in assay [3], in assay [4], in [5] and in assay [8] was “inactive” in each case. In addition, the Potency result in assay [11], in [14] and in assay [16] was “inactive” in each case. Also, the call in [6], in assay [7], in assay [9], in [10], in [12] and in assay [13] was inactive. For the same compound, the result in assay [15] was inactive.

Take `COC[C@H](c1ccc(C(F)(F)F)cc1)N1CCN(C2(C)CCN(C(=O)c3c(C)ncnc3C)CC2)C[C@H]1C`: the Potency entry in assay [1], in assay [2], in [3], in assay [4], in assay [5] and in assay [8] was “inactive” throughout. The Potency result in [11], in [14], in assay [16], in assay [18] and in assay [19] was “inactive” each time. Also, the outcome in assay [6], in [7], in assay [9], in [10], in assay [12] and in [13] was inactive. Moreover, the result in [17] and in assay [15] was inactive.

Turning to `NS(=O)(=O)c1cc(C2(O)NC(=O)c3ccccc32)ccc1Cl` (stereo not drawn), the Potency entry in assay [1], in assay [2], in assay [3], in [4], in [5] and in [18] was “inactive” in each case. In addition, the Potency result in assay [19] was “inactive”. Moreover, the fluorescence, relative to Rose Bengal in assay [6] was -0.645% [at 18.6 µM]. Further, the fluorescence, % of fluorescein control in assay [7] was 7.3e-05% [at 18.6 µM]; in assay [15], 0.0502% [at 18.6 µM]. For the same compound, in [8], the fluorescence, % of triamterene was -0.0194% [at 18.6 µM]. The fluorescence, % of fluorescent control in assay [9] is 0.0283% [at 18.6 µM]; in assay [11] it was -0.0547% [at 18.6 µM]; in assay [13], 0.411% [at 18.6 µM]; in assay [14], 0.0381% [at 18.6 µM]; in [16] it was -0.125% [at 18.6 µM]. In [10], the fluorescence, % of fluorescein was 0.0145% [at 18.6 µM]. Besides, in assay [12], the activity change was 0.0635% [at 18.6 µM]. Moreover, the fluorescence, % of Rose Bengal in assay [17] was 0.348% [at 18.6 µM].

On to `CN(C)CCOC(c1ccc(Cl)cc1)c1ccccn1` (stereo not drawn), for which the Potency result in assay [1], in assay [2], in assay [3], in assay [4], in [8] and in assay [11] was “inactive” throughout. The Potency entry in assay [14], in assay [16], in assay [18] and in assay [19] was “inactive” each time. Also, in assay [5], the Potency was 5.31 µM (active). Further, the compound was classed as inactive in assay [6], in assay [7], in assay [9], in [10], in [13] and in assay [17]. The outcome in [15] was inactive.

On to `NS(=O)(=O)c1cc2c(cc1Cl)NC(CSCc1ccccc1)=NS2(=O)=O`, for which the Potency result in [1], in [2], in [3], in [4], in [5] and in assay [18] was “inactive” throughout. Moreover, the Potency entry in assay [19] was “inactive”. For the same compound, the fluorescence, relative to Rose Bengal in assay [6] was -0.338% [at 18.6 µM]. Further, the fluorescence, % of fluorescein control in assay [7] was 0.0219% [at 18.6 µM]; in assay [15] it was -0.0451% [at 18.6 µM]. The fluorescence, % of triamterene in [8] is -0.0281% [at 18.6 µM]. The fluorescence, % of fluorescent control in assay [9] was -0.0194% [at 18.6 µM]; in assay [11], -0.0458% [at 18.6 µM]; in [13], 0.107% [at 18.6 µM]; in assay [14], -0.0404% [at 18.6 µM]; in assay [16], 0.19% [at 18.6 µM]. For the same compound, the fluorescence, % of fluorescein in assay [10] is -0.0376% [at 18.6 µM]. Besides, the activity change in [12] was -0.222% [at 18.6 µM]. In addition, the fluorescence, % of Rose Bengal in assay [17] is 0.12% [at 18.6 µM].

Turning to `CCCCc1ccc(N)cc1`, the Potency entry in [1], in assay [2], in assay [3], in [4], in assay [5] and in assay [8] was “inactive” throughout. The Potency entry in assay [11], in assay [14], in assay [16], in [18] and in [19] was “inactive” in each case. Further, the result in assay [6], in assay [7], in [9], in assay [10], in [13] and in assay [17] was inactive. The compound was classed as inactive in assay [15].

Consider `O=C(O)CCNC(=O)c1ccc(N=Nc2ccc(O)c(C(=O)O)c2)cc1`, for which the Potency entry in [1], in [2], in [3], in assay [4], in [5] and in [8] was “inactive” in each case. In addition, the Potency result in [11], in [14], in [16], in [18] and in assay [19] was “inactive” in each case. Besides, the result in assay [6], in assay [7], in assay [9], in [10], in [12] and in assay [13] was inactive. The compound was called inactive in assay [17] and in assay [15].
